Assays:
ERK8 = test system: T1, ERK8
T1 construct: gene MAPK15

GRK3 = test system: T2, GRK3
T2 construct: gene ADRBK2

HASPIN = test system: T3, HASPIN
T3 construct: gene GSG2
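Further: kd values determined as follow-up on hits from a single-replicate KINOMEscan panel screen.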

Structure (SMILES): Nc1ncnc2[nH]c(-c3ccccc3)nc12 [AH5015]
- Kd (EIF2AK1): > 10000 nM

Structure (SMILES): Cn1cncc1-c1ccc2ncnc(Nc3ccc(OCc4ccccc4)cc3)c2c1 [GW320571]
- Kd (EIF2AK1): > 10000 nM
- Kd (ERBB2): 41 nM

Structure (SMILES): COc1ccc(CNC(=O)NC2CCN(c3ccnc(Nc4cc(OC)c(OC)c(OC)c4)n3)C2)cc1 (stereo not drawn) [GSK1379748]
- Kd (EPHB6): 180 nM

Structure (SMILES): COc1cc(Nc2nccc(N3CCC(NC(=O)Nc4cc(C)ccc4C)C3)n2)cc(OC)c1OC (stereo not drawn) [GSK1379762]
- Kd (EPHB6): 1100 nM

Structure (SMILES): Cl.O=C(Nc1cccc(-c2nn3ncccc3c2-c2ccnc(Nc3cccnc3)n2)c1)c1c(F)cccc1F [GSK312879]
- Kd (ERBB2): 29 nM
- Kd (ERBB4): 64 nM

Structure (SMILES): Cl.NC(=O)c1cccc(Nc2nccc(Nc3ccc(Oc4cccc(Cl)c4)c(Cl)c3)n2)c1 [GW659008]
- Kd (ERBB3): 260 nM

Structure (SMILES): O=C(Nc1n[nH]c2nc(-c3nccs3)c(Br)cc12)C1CC1 [SB-742251]
- Kd (ERK8): 870 nM

Structure (SMILES): NC(=O)c1nnc2ccccc2c1N
- Kd (FGFR3): > 10000 nM

Structure (SMILES): O=C(Nc1ccccc1)Nc1cccc(Oc2ccc3nccn3n2)c1
- Kd (FLT1): 91 nM

Structure (SMILES): Cn1ccc2ncnc(Oc3ccc(NC(=O)Nc4ccccc4)cc3)c21
- Kd (FLT1): 350 nM

Structure (SMILES): COc1cccc(-c2cc(-c3c[nH]nc3-c3ccccn3)ccn2)c1 [GW680338]
- Kd (FLT4): > 10000 nM

Structure (SMILES): O=C(O)COc1ncnc2cc(-c3ccc4[nH]ncc4c3)sc12
- Kd (FRK): > 10000 nM
- Kd (FYN): > 10000 nM

Structure (SMILES): CC(=O)Nc1nc2cnc(Nc3cc(NC(=O)c4cccc(CCC#N)c4)ccc3C)nc2s1
- Kd (FRK): > 10000 nM

Structure (SMILES): CC(C)(C)c1ccc(C(=O)Nc2cn3cc(Cl)ccc3n2)cc1
- Kd (FYN): > 10000 nM

Structure (SMILES): Clc1cc(Cl)cc(Nc2ccnc(Nc3cc(Cl)cc(Cl)c3)n2)c1 [GSK175726]
- Kd (GRK1): > 10000 nM

Structure (SMILES): CCCc1ccc(S(=O)(=O)NC2CCN(c3ccnc(Nc4ccc(F)cc4)n3)C2)cc1 (stereo not drawn) [GSK1379715]
- Kd (GRK1): > 10000 nM

Structure (SMILES): O=C(Nc1ccc2c(c1)OCO2)NC1CCN(c2ccnc(Nc3ccc(F)cc3)n2)C1 (stereo not drawn) [GSK1379724]
- Kd (GRK3): > 10000 nM

Structure (SMILES): Cc1ccc(NC(=O)Nc2cc(C(C)(C)C)nn2-c2ccccc2)cc1 [GSK1014915]
- Kd (GRK3): > 10000 nM

Structure (SMILES): Cc1csc(-c2nc(Nc3ccncc3)c3ccccc3n2)n1 [GW869640]
- Kd (HASPIN): 77 nM

Structure (SMILES): O=C1NC(=O)C(N2CCc3ccccc32)=C1c1ccccc1Cl [SB-373598]
- Kd (HASPIN): > 10000 nM

Structure (SMILES): Cc1nnc(-c2ccc3occ(-c4ccc(S(C)=O)cc4)c3c2)[nH]1 (stereo not drawn)
- Kd (HIPK2): 320 nM
